# Test results published in PubChem BioAssay (NCI).
# Compounds without any hit were thinned out: in the full panel of roughly 83,000, 20% have a hit.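 Cell lines were cultured in 96-well plates, exposed to a single compound concentration, and assessed for percent growth 48 hours later.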 Unmarked numbers belong to inactive results. The source made the active and inactive calls. Rule for the calls: active = growth percent below 10; inactive = the rest.
# Tested on: HL-60(TB) leukemia
# Test: NCI-60 one-dose screen, 48 h (100 = growth as untreated, 0 = no growth, -100 = all killed)
# Details: 10 µM unless noted
row,SMILES,growth
1,Cc1ccc(S(=O)(=O)CCCl)cc1,91.7%
2,Clc1ncnc2nc[nH]c12,101%
3,COc1ccc(/C=N/NC(N)=S)cc1,88.9%
4,CN(C)CC1CCC(CN(C)C)C1=O (stereo not given),84.2%
5,C=C(C)[C@@H]1CC[C@]2(C(=O)O)CC[C@]3(C)[C@H](CC[C@@H]4[C@@]5(C)C[C@@H](CC#Cc6ccccc6C)C(=O)C(C)(C)[C@@H]5CC[C@]43C)[C@@H]12,-14.7% (active)
6,Brc1ccc2[nH]cc(-c3nc(-c4c[nH]c5ccncc45)cs3)c2c1,-55.4% (active)
7,COc1cc(/C=C2\CCC/C(=C\c3ccc(OCC4CO4)c(OC)c3)C2=O)ccc1OCC1CO1 (stereo not given),-3.96% (active)
8,C=C1CCC2C3(C)COC(c4c(OC)cccc4OC)OC3CCC2(C)C1C/C=C1/C(=O)OCC1O (stereo not given),29.4%
9,c1ccc(N(c2ccccc2)c2ccccc2)cc1,94.2%
10,Cc1cc2ccccc2c[n+]1CC(=O)c1ccc(-c2ccccc2)cc1,22.5%
11,Cn1c2ccc(Br)cc2c2c3c(c4c5ccccc5[nH]c4c21)C(=O)N(O)C3=O,-58.6% (active)
12,O=C(Nc1ccc(N2CCNCC2)cc1)c1[nH]ncc1Nc1cc(Oc2ccccc2)ncn1,-49.6% (active)
13,O=C(O)/C=C/c1ccc2c(c1)CCC2,110%
14,COc1ccc(CCN2CCC(Nc3nc4ccccc4n3Cc3ccc(F)cc3)CC2)cc1,-53.5% (active)
15,N#CCCCCCn1c2ccccc2c2c3c(c4c5ccccc5[nH]c4c21)C(=O)N(O)C3=O,-46% (active)
16,COc1cc(-c2nc3ccccc3[nH]2)ccc1OCC(=O)N=Nc1c(O)[nH]c2ccccc12,79.8%
17,CC1(C)/C(=C\CO)C2CCC1C2 (stereo not given),94.1%
18,CCOC(=O)c1cc(-c2ccccc2)nc(N)n1,101%
19,Cc1[nH]nc2c1C(c1cnn(C)c1)C(C#N)=C(N)O2 (stereo not given),99.5%
20,COc1ccc(-c2cc(-c3cccs3)n(N=O)c(=O)c2C#N)cc1,94.7%

row,SMILES,growth
1,O=C(/C=C/C12c3ccccc3C(c3ccccc31)C1C(=O)NC(=O)C12)c1ccncc1 (stereo not given),2.98% (active)
2,C=C1C(=O)O[C@H]2[C@H]1CC/C(COC(=O)/C=C\C(=O)NCc1ccc(Cn3c(=O)sn(CCCCl)c3=O)cc1)=C\CC[C@@]1(C)O[C@@H]21,10.8%
3,COc1c(F)cc(-n2c(C(=O)N3CC(F)C3)cc3cccnc32)cc1F,98.3%
4,N#CC(C#N)=Cc1c(-c2ccccc2)[nH]c2ccccc12,-7.65% (active)
5,COc1ccc2nc(NC(=O)Nc3c(F)cccc3F)sc2c1,79.1%
6,COc1cc(CCn2nnc3c(NCCCCO)ncnc32)cc(OC)c1,133%
7,COc1ccc2[nH]c(O)c(/C=c3/cc4c(c(-c5ccc(F)c(OC)c5)n3)=Nc3ccccc3-4)c2c1,47%
8,COc1ccc(N2CCN(S(=O)(=O)c3oc(-c4ccccc4)nc3C#N)CC2)cc1,50.5%
9,CCOc1cc(N)ccc1C(=O)NCCCN(CC)CC,70.2%
10,O=C1/C(=C/c2cn(-c3ccccc3)nc2-c2ccccc2)SC(=S)N1c1ccccc1,103%
11,Cc1cc2nc3c4cc([N+](=O)[O-])ccc4n(CCN(C)C)c3nc2cc1C,-4.06% (active)
12,CN1Cn2c(ccc2C(F)(F)F)C(=O)CS1(=O)=O,108%
13,CCCCCCCCn1ccc2cc(NC(=O)Cn3cc(CN4CCC(C)CC4)nn3)ccc21,-22.4% (active)
14,Cc1cc(Cl)nc(N(CCCNc2ccnc3cc(Cl)ccc23)Cc2ccccn2)n1,12%
15,CC/C=C\C[C@H](F)C/C=C1/C(=O)C=C[C@@H]1C/C=C\CCCC(=O)O,-16.1% (active)
16,C=C1C(=O)O[C@H]2[C@H]1CC/C(Cn1cc(Cn3ccc4ccccc43)nn1)=C\CC[C@@]1(C)O[C@@H]21,-48.5% (active)
17,COc1ccc(N=c2nc3sc4cc(Cl)ccc4n3c(N)c2C#N)cc1,119%
18,CN1C2C=CC(=O)C1C1C(=O)N(c3ccccc3)C(=O)C12 (stereo not given),55.7%
19,Oc1ccccc1/C=N/N1CCCCCC1,86.7%
20,COc1ccc(/C=N/NC(=O)COCC(=O)N/N=C/c2ccc(OC)cc2)cc1,102%
